Compound activity as filed in PubChem BioAssay.
An excerpt weighted towards active compounds, which were near 0.72% of everything screened.
Six1-Eya2 inh = qHTS Assay for Inhibitors of the Six1/Eya2 Interaction | AlphaScreen GST-Six1/His-Eya2 binding, biochemical; stronger effect = lower value | activity change, % (test concentration not listed) | hit rate 0.56% among 360,000 | AID 651725, 2012; in the data active = activity change below about -65%; inconclusive = mostly about -30% to -63%
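Homogeneous AlphaScreen proximity assay pairing GST-Six1 with His-tagged Eya2 (added as 5X mix: 250 nM and 500 nM) in 50 mM Tris pH 8.0, 300 mM NaCl, 1 mM TCEP. Glutathione donor and nickel acceptor beads; 1 h, 37 °C, dark.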
RGS4 inhibitor = Inhibitors of Regulator of G Protein Signaling (RGS) 4: qHTS. Potency, µM (top dose mostly 114 µM), most hits filed as inhibitors. Regulator of G-protein signaling 4 (Homo sapiens), P49798. hit rate 0.039% among 390,000. Transcreener GDP fluorescence polarization, RGS4-accelerated GTP hydrolysis. AID 504845, 2011; note: nearly all actives have a fitted effect of over 75% in size
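MLSMR compounds (23 nl, pin-transferred) preincubated 10 min at room temperature with a 500nM (2x) first reagent, then RGS4 at 900nM (2x) plus Transcreener GDP mix added; fluorescence polarization (620/688 nm) read before and after 90 min at 30 °C.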
PI4K2A inh = qHTS for small molecular inhibitors of PI4K2A | Phosphatidylinositol 4-kinase type 2-alpha (Homo sapiens), Q9BTU6 | purified PI4K2A, ADP-Glo luminescence, 1 h; stronger effect = lower value | activity change, negative = inhibition, % at 76.9 µM | hit rate 0.13% among 420,000; in the data active = activity change below about -50%; inconclusive = mostly about -30% to -49%
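Compounds are screened against recombinant PI4K2A using PI as substrate and ATP, the latter dispensed at 300 microM. Reactions run one hour at ambient temperature before ADP-Glo detection; full inhibition defined by wells lacking enzyme.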
Eya2 inh = qHTS Assay for Inhibitors of the Phosphatase Activity of Eya2 | AID 488837, 2010 | hit rate 0.006% among 330,000 | Potency, µM (series often up to 76.9 µM), most hits filed as inhibitors | recombinant Eya2, OMFP fluorescence dephosphorylation (OMFP is methylfluorescein phosphate) | Protein phosphatase EYA2 (Homo sapiens), O00167
Target sequence (O00167 whole entry, looked up): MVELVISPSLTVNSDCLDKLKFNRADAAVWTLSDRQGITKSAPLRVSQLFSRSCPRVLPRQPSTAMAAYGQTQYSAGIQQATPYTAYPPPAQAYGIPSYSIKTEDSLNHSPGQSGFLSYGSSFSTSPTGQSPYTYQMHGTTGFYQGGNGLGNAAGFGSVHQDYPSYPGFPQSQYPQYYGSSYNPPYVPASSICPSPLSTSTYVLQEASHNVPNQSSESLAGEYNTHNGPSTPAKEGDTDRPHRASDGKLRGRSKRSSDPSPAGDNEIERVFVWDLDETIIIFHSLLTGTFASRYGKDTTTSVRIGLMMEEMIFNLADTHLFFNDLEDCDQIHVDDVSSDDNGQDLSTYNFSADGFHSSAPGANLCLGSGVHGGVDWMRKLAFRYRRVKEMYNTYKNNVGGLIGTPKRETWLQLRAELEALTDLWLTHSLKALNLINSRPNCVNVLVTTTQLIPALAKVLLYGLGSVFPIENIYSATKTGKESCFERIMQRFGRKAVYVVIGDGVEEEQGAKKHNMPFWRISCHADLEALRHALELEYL
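Eya2 (0.2 uM) preincubated 10 min at ambient with compound, then OMFP substrate added at 50 uM; 10 min reaction in 50 mM HEPES pH 7.5, 50 mM NaCl, 5 uM MgCl2, 0.05% BSA, 1 mM DTT. Fluorescence read at Ex 485/Em 525 nm.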
USP2a inh = qHTS Assay for Inhibitors of Ubiquitin-specific Protease USP2a Using CHOP2 as the Reporter | Ubiquitin carboxyl-terminal hydrolase 2 (Homo sapiens), O75604 | USP2 core, Ub-CHOP2 coupled fluorogenic reporter, 485/531 | Potency, µM (series often up to 38.3 µM), usual class: inhibitors | hit rate 0.01% among 330,000 | AID 463254, 2010
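Cell-free coupled assay: 10nM USP2 core preincubated 30min RT with compound in Tris-HCl pH 8.0/CaCl2/CHAPS buffer, then 25nM Ub-CHOP2 and 25nM reporter substrate; fluorescence (Ex 485/Em 531) read after 60min RT, normalized to NEM inhibition, concentration-response curves fitted.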
CtBP-E1A blk = qHTS Assay for Inhibitors of the CtBP/E1A Interaction; CtBP / adenovirus E1A interaction (AlphaScreen); AlphaScreen GST-E1A/His-CtBP binding, 1536-well; stronger effect = lower value; activity change, % (concentration not given with the values); hit rate 0.49% among 340,000; AID 651724, 2012; in the data active = activity change below about -65%; inconclusive = mostly about -30% to -63%
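GST-E1A and His-tagged CtBP (125 nM each as 5X stock) were preincubated with pin-transferred compound for 2 h at 37 °C in the dark, then glutathione donor and nickel acceptor beads were added for 1 h before AlphaScreen reading.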
A number is an active result; n = inactive; u = inconclusive; x = no result given. Unless noted, calls come from the whole dose curve; as a rule, active = well fitted curve in the direction sought with a large enough effect; inconclusive = small, poorly fitted or top-dose-only effect, or another doubt; inactive = no such curve, though single readings can be large; an effect the other way counts as inactive or inconclusive.

SMILES	Six1-Eya2 inh	RGS4 inhibitor	PI4K2A inh	Eya2 inh	USP2a inh	CtBP-E1A blk
COc1cccc(-c2cnc3c(NC=O)cc(-c4ccc(O)c(OC)c4)cn23)c1	u	x	n	x	x	-71
O=S(=O)(c1ccc(Cl)cc1)N1CCN(Cc2ccc(O)c3ncccc23)CC1	-92	n	n	n	n	n
COC(=O)[C@]12C[C@H](CC(=O)NCc3ccccc3)C(=O)N(Cc3ccc(Cl)cc3Cl)C1=C[C@H](COCc1ccccc1)O[C@@H]2C	x	x	n	x	x	x
Cc1ccc(-n2cc(C(=O)Oc3ccc(F)cc3)c3ccccc3c2=O)cc1	x	n	n	x	x	x
COc1cccc(-c2nc3nc(C)cc(C)n3c2Nc2c(C)cccc2C)c1	n	x	n	x	x	n
COC(=O)c1cc(Cl)ccc1OC	x	x	n	x	x	x
COc1cccc(NC(=O)c2csc3c2CCCC3)c1	n	n	n	n	n	n
COc1cccc(/C=N/NC(=O)c2ccc(=O)[nH]n2)c1O	-79	n	n	n	n	x
O=C(Cn1c(=O)c2sccc2n(Cc2ccc([N+](=O)[O-])cc2)c1=O)NCCc1ccccc1	u	u	n	n	n	-89
Oc1c(CN2CCc3ccccc3C2)cc(Cl)c2cccnc12	-92.9	n	n	n	n	-89.0
COc1ccccc1CNC(=O)CSc1ccc(-c2ccccn2)nn1	-67	n	n	n	n	x
NC(=O)C1=CN(C2OC(COP(=O)(O)OP(=O)(O)OC[C@H]3O[C@@H](n4cnc5c(N)ncnc54)[C@H](OP(=O)(O)O)[C@@H]3O)C(O)C2O)C=CC1 (stereo partly specified)	x	13µM	n	n	x	x
Cc1cccc(NC(=O)c2ccc(OC3CSC3)cc2)c1	n	n	-50	n	n	n
O=C(N/N=C\c1ccccc1OCc1ccccc1)c1ccco1	u	n	n	n	n	u
Cc1cc(C)cc(NC(=O)[C@H]2O[C@@H]3OC(C)(C)O[C@@H]3[C@H]3OC(C)(C)O[C@H]32)c1	x	n	n	x	x	x
Nc1c(S(=O)(=O)c2ccccc2)c2nc3ccccc3nc2n1/N=C/c1cccc(O)c1	-75	n	n	n	n	-84
COc1ccc(/C=N/NC(=O)CN(Cc2ccccc2)S(=O)(=O)c2ccc3c(c2)OCCO3)cc1	-65	n	n	n	n	n
CCN(C(=O)COC(=O)/C=C/c1c(C)nn(-c2ccccc2)c1C)C1CCS(=O)(=O)C1 (stereo unspecified)	n	n	n	n	n	-71
CCc1ccc(-c2cc(C)no2)cc1S(=O)(=O)N1CCN(c2ccccc2OC)CC1	u	n	n	n	n	-79
COc1cccc(C(C(=O)NC2CCCC2)N2CCN(c3ncccc3C#N)CC2)c1OC (stereo unspecified)	n	x	n	x	x	n
COc1cccc(/C=N/NC(=O)CNC(=O)c2ccncc2)c1O	n	n	n	n	n	x
COc1cccc(/C=N/NC(=O)c2[nH]c(C)c(C(=O)N/N=C/c3cccc(OC)c3O)c2C)c1O	-92	u	n	n	n	n
Nc1[nH]c2cc(C(F)(F)F)ccc2c1C(=O)NCc1ccc(F)cc1	x	x	n	x	x	x
Cc1cc(=O)[nH]c(N/N=C/c2ccc(Br)s2)n1	-73	n	n	n	n	u
O=C(CSc1ncccn1)N1CCCCCC1	n	n	n	n	n	n
SMILES	Six1-Eya2 inh	RGS4 inhibitor	PI4K2A inh	Eya2 inh	USP2a inh	CtBP-E1A blk
Cc1nn(-c2ccccc2)c(C)c1/C=C/C(=O)OCC(=O)N(C)C1CCS(=O)(=O)C1 (stereo unspecified)	n	n	n	n	n	u
CC[C@]12c3[nH]c4cc(CCC(=O)N(C)C)ccc4c3CCN1C(=O)[C@@H](CC(=O)NCCC1=CCCCC1)C[C@@H]2C(=O)N1CCN(C(=O)c2ccco2)CC1	n	n	n	n	n	n
C[C@@H]1C[C@H]2[C@@H]3CCC4=CC(=O)C=C[C@]4(C)[C@@]3(F)[C@@H](O)C[C@]2(C)[C@@]1(O)C(=O)COC(=O)c1ccncc1	x	x	n	x	x	x
Cc1ccc(NC(=O)/C(=C\c2ccc([N+](=O)[O-])cc2)NC(=O)c2ccccc2)cc1	n	n	n	n	n	n
CCOc1ccc2nc(NC(=O)c3ccccc3)sc2c1	x	n	-58	x	x	x
CC(=O)N=c1nc(-c2ccccc2)n(-c2ccccc2)s1	x	n	x	x	x	x
